About 79,000 compounds went through this panel and 15% of them were active in at least one assay; those are over-represented in the sample as a whole. Values without a mark were called inactive. Active and inactive are the calls of the source. Rule as the data show it: active = growth inhibition above about 70%; inactive = the rest.
How the values were obtained:
[1] = NCI Yeast Anticancer Drug Screen. Data for the rad50 strain (AID 155);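 also: 0% = growth of vehicle-only cultures of the same strain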; settings: S. cerevisiae rad50 strain growth inhibition, active compounds read high
In short: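 Inhibition values express reduced yeast growth in compound-treated cultures relative to vehicle-treated controls.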

[2] = NCI Yeast Anticancer Drug Screen. Data for the mec2-1 strain (AID 157); settings: S. cerevisiae mec2-1 strain, active compounds read high
In short: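 Strain: mec2-1 (DNA repair/cell cycle alteration). Compound exposure, then growth measured; inhibition expressed relative to vehicle.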

[3] = NCI Yeast Anticancer Drug Screen. Data for the sgs1 mgt1 strain (AID 161);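 also: 0% = growth of cultures given vehicle only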; settings: S. cerevisiae sgs1 mgt1 strain, active compounds read high
In short: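 Inhibition of yeast growth, normalised to vehicle-treated controls, is reported for a strain bearing genetic alterations in DNA damage repair.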

[4] = NCI Yeast Anticancer Drug Screen. Data for the cln2 rad14 strain (AID 165);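 also: 0% = growth equal to vehicle treated cultures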; settings: S. cerevisiae cln2 rad14 strain, active compounds read high
In short: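 Compounds are applied to the cln2 rad14 yeast strain, and growth is then compared with that of vehicle-treated cultures to give inhibition.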

[5] = NCI Yeast Anticancer Drug Screen. Data for the bub3 strain (AID 167); settings: S. cerevisiae bub3 mutant strain, active compounds read high
In short: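 Steps: expose the mutant yeast strain to compound; grow alongside vehicle-treated cultures; measure growth; express inhibition against the vehicle cultures.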

[6] = NCI Yeast Anticancer Drug Screen. Data for the mlh1 rad18 strain (AID 175); settings: S. cerevisiae mlh1 rad18 strain growth inhibition, active compounds read high
In short: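 Read-out is yeast growth inhibition, calculated against vehicle-only controls. The compound was applied to a strain engineered with DNA damage repair alterations.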

[7] = at 5.0 µM (retest, dose inferred, filed as 0.5)
[8] = at 50.0 µM (retest, dose inferred, filed as 5.0)

| SMILES | growth inhibition [1, 7] | growth inhibition [1, 8] | growth inhibition ([1]; at 50.0 µM) | growth inhibition [2, 7] | growth inhibition [2, 8] | growth inhibition ([2]; at 50.0 µM) | growth inhibition [3, 7] | growth inhibition [3, 8] | growth inhibition ([3]; at 50.0 µM) | growth inhibition [4, 7] [%] | growth inhibition [4, 8] | growth inhibition ([4]; at 50.0 µM) | growth inhibition [5, 7] | growth inhibition [5, 8] | growth inhibition ([5]; at 50.0 µM) | growth inhibition [6, 7] | growth inhibition [6, 8] | growth inhibition ([6]; at 50.0 µM) |
| --- | --- | --- | --- | --- | --- | --- | --- | --- | --- | --- | --- | --- | --- | --- | --- | --- | --- | --- |
| CCC(c1ccc(O)cc1)C(CC)c1ccc(O)c(CN(C)C)c1 (stereo not given) | 1% | 76% (active) | 66.8% | 0% | 74% (active) | 45.5% | -6% | 98% (active) | 74.2% (active) | -3 | 83% (active) | 42.6% | -1% | 83% (active) | 36.5% | 2% | 96% (active) | 65.3% |
| CCOC(=O)/C(=C\c1cccc([N+](=O)[O-])c1)C(C)=O | 36% | 98% (active) | 93.2% (active) | 24% | 99% (active) | 94.8% (active) | 33% | 99% (active) | 93.2% (active) | 27 | 98% (active) | 90.5% (active) | 62% | 99% (active) | 92% (active) | 41% | 99% (active) | 92.3% (active) |
| Cc1cc(Cl)ccc1NC(=O)CC1SC(=NC(=O)c2ccccc2Cl)NC1=O (stereo not given) | 98% (active) | 99% (active) | 91% (active) | 99% (active) | 100% (active) | 94.2% (active) | 96% (active) | 99% (active) | 90.7% (active) | 48 | 99% (active) | 92.4% (active) | 98% (active) | 99% (active) | 91.5% (active) | 98% (active) | 99% (active) | 92.2% (active) |
| CC(C)(CC#N)c1cc(CC(C)(C)c2cc(CC(C)(C)c3cc(CC(C)(C)C4(C)OCCO4)no3)no2)no1 | -2% | 2% | 16.8% | -4% | -2% | 2.6% | -2% | 6% | -17.4% | 1 | -4% | 0.5% | -3% | 0% | -1.9% | -2% | -8% | 12.8% |
| CC(C)n1nnc2ccccc2c1=Nc1ccccc1 | 1% | 85% (active) | 96.1% (active) | -6% | 95% (active) | 97% (active) | -2% | 89% (active) | 96.2% (active) | 6 | 16% | 91.3% (active) | 0% | 63% | 95.5% (active) | 16% | 90% (active) | 96.5% (active) |
| COc1cnc2cc3c4c(cccc4c2c1)NC3=O | 87% (active) | 91% (active) | 80% (active) | 51% | 89% (active) | 82.2% (active) | 55% | 92% (active) | 79.7% (active) | 43 | 83% (active) | 75% (active) | 51% | 87% (active) | 80.8% (active) | 75% (active) | 91% (active) | 86% (active) |
| O=C(CSCc1c(F)cccc1Cl)Nc1ccc(F)c(Cl)c1 | 51% | 39% | 88.3% (active) | 34% | 38% | 91.3% (active) | 36% | 50% | 91.7% (active) | 33 | 44% | 90.1% (active) | 45% | 76% (active) | 91.5% (active) | 49% | 53% | 63.2% |
| c1ccc(C(c2ccccc2)c2ccc3ccccc3n2)cc1 | -3% | 91% (active) | 18.1% | -2% | 71% (active) | 40.8% | -4% | 92% (active) | 67.8% | 2 | 45% | -15.3% | 23% | 58% | 61.4% | -3% | 80% (active) | 37.5% |
| O=C(O)CN1CCNCCN(CC(=O)O)CCNCC1 | 66% | 94% (active) | 50.7% | 59% | 93% (active) | 76.1% (active) | 56% | 94% (active) | 69.8% | 25 | 85% (active) | 54.8% | 60% | 95% (active) | 56.2% | 66% | 94% (active) | 56% |
| Ic1ccc2c(c1)N(c1ccccc1)c1cc(N=c3ccc4nc5ccc(I)cc5n(-c5ccccc5)c-4c3)ccc1N2 | -3% | 15% | 81.5% (active) | 12% | 4% | 93.6% (active) | -4% | -13% | 76% (active) | 1 | 29% | 91.8% (active) | -8% | 11% | 97.3% (active) | -7% | 18% | 93.9% (active) |

Source: PubChem BioAssay (NCI)
